# Laboratory results taken from PubChem BioAssay (NCATS).
# Inconclusive results are not listed. Unmarked numbers belong to inactive results. The source made the active and inactive calls. The call rests on the fitted dose curve; in most records, active means well fitted inhibition curve with a large enough effect; inconclusive means small, poorly fitted or top-dose-only effect; inactive means no such curve, though single readings can be large or run the other way.
# Assay: Counterscreen for APE1 Inhibitors: Fluorescent Dye Displacement Validation Assay (AID 1707);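 on activity change, negative = inhibition: plate controls were ThO with dsDNA and no compound for no effect and ThO without dsDNA for full effect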
# Details: fluorescent dye displacement from DNA; series mostly up to 57.1 µM; activity change, negative = inhibition: at the top concentration
# Description: In order to distinguish true inhibitors of DNA-processing enzymes from promiscuous DNA-binding compounds among screening assay hits, we developed a homogeneous and miniaturized assay based on fluorescent dye displacement test as originally described by Tse and Boger (Accounts of Chemical Research (2004) 37: 61-69). The assay is based on the strong enhancement of fluorescence when Thiazole Orange (ThO) binds to double-stranded DNA: conversely, in the presence of a DNA-binding compound, Thiazole Orange is displaced from the DNA and its fluorescence is reduced.
# Buffer. 50 mM Tris-HCl (pH7.5) containing 50mM NaCl, 2 mM MgCl2, and 0.01% Tween-20.
# Buffer containing 250 nM ThO in columns 3 and 4 as negative control (no dsDNA).
# Reaction mixture: 250 nM ThO and 50 nM dsDNA at final concentration dispensed throughout the plate: in columns 1, 2, 5-48. Column 1 is neutral (100% activity).
# 5''TAMRA- TC ACC FTC GTA CGA CTC
# 3'' AG TGG GAG CAT GCT GAG
# where F denotes tetrahydrofuran.
# Control: Pintool transfer of control compound WB64 (W4761, Sigma-Aldrich) to column 2 of all assay plates as a two-fold 16-point dilution in duplicate (concentration range 5.75 uM - 0.175 nM).
# Four uL of reaction mixtures were dispensed to 1536-well Greiner black solid bottom plates. Compounds (23 nL) were transferred […] in order to measure the endpoint fluorescence using 480 nm excitation and 540 nm emission fluorescence protocol.
# Potency means the concentration at half of the fitted maximal effect.
SMILES,"activity change, negative = inhibition [%]",Potency
Cc1ccc(OCC(O)C(C)NC(C)C)c2c1CCC2 (stereo unspecified),2.1,–
O=C(OCCN1CCCCC1)c1c[nH]c2ccccc12,0.879,–
Nc1c(S(=O)(=O)O)cc(Nc2ccc(Nc3nc(Cl)nc(Nc4ccc(S(=O)(=O)O)cc4)n3)c(S(=O)(=O)O)c2)c2c1C(=O)c1ccccc1C2=O,–,8.91 µM (active)
C1CCC(N=C(NC23CC4CC(CC(C4)C2)C3)N2CCOCC2)CC1,0.282,–
NC(CCC(=O)NCS(=O)(=O)O)C(=O)O (stereo unspecified),-0.439,–
C/C=C1\C(=O)CC2C3CCC4=CC(=O)CC[C@]4(C)C3CC[C@]12C (stereo partly specified),1.05,–
Cc1cccc(C)c1NC(=O)C[N+](C)(C)C,0.506,–
COC(=O)c1c(-c2cc(OC)c(OC)c(OC)c2)c2ccnc(OCc3ncccn3)c2c(=O)n1Cc1ccnc(C)c1,0.288,–
Cc1cccc(/C=C/c2ccccc2)n1,1.16,–
O=C(O)c1cc(=O)c2ccc(Cl)cc2[nH]1,-3.33,–
O=C(Nc1cc(C(=O)Nc2ccc(S(=O)(=O)O)cc2S(=O)(=O)O)cc(C(=O)Nc2ccc(S(=O)(=O)O)cc2S(=O)(=O)O)c1)Nc1cc(C(=O)Nc2ccc(S(=O)(=O)O)cc2S(=O)(=O)O)cc(C(=O)Nc2ccc(S(=O)(=O)O)cc2S(=O)(=O)O)c1,–,4.47 µM (active)
CN(C)CCCCSC(=N)N,0.249,–
COc1ccccc1NC(=O)Nc1nc(-c2cccnc2)nc2ccccc12,2.8,–
COc1cc2c(cc1C(F)(F)F)N(C(=O)Nc1cc(F)cc(-c3cccnc3)c1)CC2,7.31,–
Cn1cnc2c(NC3CCCC3)ncnc21,-0.428,–
CC(N)=NCc1cccc(CN)c1,1.62,–
O=S(=O)(NCCNC/C=C/c1ccc(Br)cc1)c1cccc2cnccc12,-2.68,–
S=C(Nc1ccccc1)Nc1nccs1,2.79,–
COc1ccc2c(c1)c(CC(=O)N1CCOCC1)c(C)n2C(=O)c1ccc(Cl)cc1,-2.21,–
COc1[nH]c2ccc(F)cc2c1C(=O)OCC1CCN(CCNS(C)(=O)=O)CC1,-2.25,–
NCCCCCCNS(=O)(=O)c1cccc2c(Cl)cccc12,-0.546,–
NCCNS(=O)(=O)c1cccc2cnccc12,-1.94,–
CCCn1c(=O)c2[nH]c(-c3ccc(OCC(=O)Nc4ccc(C#N)cc4)cc3)nc2n(CCC)c1=O,57,–
CC(C)=CCC/C(C)=C/CC/C(C)=C/CSc1ccccc1C(=O)O,-5.01,–
C[N+](C)(C)CCC(=O)c1cccc2ccccc12,2.03,–
N#C/C(=C\c1ccc(O)c(O)c1)C(=O)Nc1ccccc1,-0.0087,–
